Reference: PMC4552634, “A New Set of Chemical Starting Points with Plasmodium falciparum Transmission-Blocking Potential for Antimalarial Drug Discovery” (PLoS ONE, 2015)
About 3,200 (25%) of roughly 13,000 compounds showed an effect of 50% or more. The list shows a part of the results.

System: P. falciparum stage V gametocytes
Design: BacTiter-Glo ATP luminescence viability of purified stage V gametocytes in 384-well plates, per cent inhibition versus DMSO
Settings: 48 h, 5 µM; inhibitor

Compared with `COc1cc2nccc(Nc3cccc(Oc4ccccc4)c3)c2cc1OC.Cl` [TCMDC-137216], `NC(=O)c1ccccc1OCC(=O)Nc1cccc(-c2cccc(-c3nc4ccccc4[nH]3)c2)c1` [TCMDC-132127] is lower in “% Inhibition” value: 29.43% for the first, 20.22% for the second.

Going from `Cc1ccc(NC(=O)c2ccc(CN3CCCN(Cc4cccc(O)c4)CC3)cc2)cc1F` [TCMDC-136395] to `Cc1cc(C(=O)Nc2ccc3c(c2)CCN3C2CCN(Cc3cccc4cc[nH]c34)C2)no1` (stereo not drawn) [TCMDC-135085], the “% Inhibition” value rises from 3.853% to 42.96%.

Compared with `O=C1C(C2CCC(c3ccc(Cl)cc3)CC2)=C2OCC3COC2(O3)c2ccccc21` (stereo not drawn) [TCMDC-138169], `O=C1COC2(CN1C1CCN(Cc3ccc(O)c(Cl)c3)C1)c1ccccc1-c1ccccc12` (stereo not drawn) [TCMDC-136342] is lower in “% Inhibition” value: 65.18% for the first, -3.473% for the second.

First: Cc1ccccc1C1CCN(C2CCC(NC(=O)/C=C/c3cccc(F)c3F)CC2)CC1 (stereo not drawn) [TCMDC-133525]
Second: Cc1noc(-c2ccc3c(c2)CCN(CCC2CCC(NC(=O)/C=C/c4cccc(Cl)c4)CC2)CC3)n1 (stereo not drawn) [TCMDC-139877]
The “% Inhibition” value of the first is lower: -91.19% for the first, -87.8% for the second.

First: CC(=O)Nc1ncc(C(=O)Nc2ccc(-c3cccc(-c4nc5ccc(C(F)(F)F)cc5[nH]4)c3)cc2)s1 [TCMDC-136919]
Second: NC(=O)c1ccccc1OCC(=O)Nc1ccc(-c2cccc(-c3nc4ccc(C(F)(F)F)cc4[nH]3)c2)cc1 [TCMDC-132129]
The “% Inhibition” value of the first is lower: -27.65% for the first, 71.31% for the second.

Compared with `Nc1cccc(CNCc2cccc(-c3ccc(-c4nc5ccccc5[nH]4)s3)c2)c1.O=C(O)C(F)(F)F` [TCMDC-132926], `NC(=O)c1ccccc1OCC(=O)Nc1cccc(-c2ccc(-c3nc4ccc(C(F)(F)F)cc4[nH]3)cc2)c1` [TCMDC-132132] is higher in “% Inhibition” value: -42.76% for the first, -3.438% for the second.

Going from `CNC(=O)COc1ccc(Nc2nnc(-c3ccc(C)c(S(=O)(=O)NCC4CCCO4)c3)c3ccccc23)cc1` (stereo not drawn) [TCMDC-125616] to `Cc1cccc2[nH]c(-c3cccc(-c4ccc(NC(=O)COc5ccccc5C(N)=O)cc4)c3)nc12` [TCMDC-132131], the “% Inhibition” value rises from 3.105% to 84.32%.

Going from `COc1ccc(NC(=O)/C=C/c2ccccc2Cl)cc1OCCN1CCC(NC2CC2)CC1` [TCMDC-140756] to `COc1ccc(NC(=O)/C=C/c2ccccc2Cl)cc1OCCN1CCC(N(C)C)CC1` [TCMDC-140755], the “% Inhibition” value rises from -32.57% to 36.26%.

Going from `CCOc1ccc(Br)cc1/C=C/C(=O)Nc1ccc2c(c1)CN(C)CCC2` [TCMDC-133944] to `CCOc1ccc(Br)cc1/C=C/C(=O)Nc1ccc(C2CCN(C)CC2)cc1` [TCMDC-134194], the “% Inhibition” value rises from 3.1% to 61.62%.

Going from `Cc1cc(-c2ccc3c(c2)CCN(CCCOc2ccc4c(c2)CCN4C(=O)/C=C/c2ccccc2Cl)CC3)no1` [TCMDC-141470] to `COc1cc2c(cc1OCCN1CCC(N)CC1)N(C(=O)/C=C/c1ccccc1Cl)CC2` [TCMDC-140969], the “% Inhibition” value falls from 81.48% to 75.81%.

First: CCCCN(CCCC)CCOc1cc2c(cc1OC)CCN2C(=O)/C=C/c1ccccc1Cl [TCMDC-141328]
Second: COc1cc2c(cc1OCCN1CCC(N3CCCC3)CC1)N(C(=O)/C=C/c1ccccc1Cl)CC2 [TCMDC-140968]
The “% Inhibition” value of the first is lower: 30.32% for the first, 80.73% for the second.

First: COc1ccc(Br)cc1/C=C/C(=O)Nc1ccc(C2CCN(C)CC2)cc1 [TCMDC-133711]
Second: COc1ccc(NC(=O)/C=C/c2ccccc2Cl)cc1OCCN1CCC(N2CCN(C)CC2)CC1 [TCMDC-140757]
The “% Inhibition” value of the first is higher: 12.54% for the first, 11.04% for the second.

First: Cc1cnccc1/C=C/c1cccc(OCCCN2CCc3ccc(S(C)(=O)=O)cc3CC2)c1 [TCMDC-135876]
Second: COc1ccc(NC(=O)/C=C/c2ccccc2Cl)cc1OCCN1CCC(NCc2ccccc2)CC1 [TCMDC-140746]
The “% Inhibition” value of the first is higher: 29.22% for the first, -31.11% for the second.

First: COc1cc(NC(=O)N2CCc3cc(OC)c(OCCN4CCCCC4)cc32)cc(C(F)(F)F)c1 [TCMDC-140782]
Second: COc1cc2c(cc1OCCN1CCC(N3CCCCC3)CC1)N(C(=O)/C=C/c1ccccc1OC(F)(F)F)CC2 [TCMDC-141018]
The “% Inhibition” value of the first is lower: 9.489% for the first, 57.17% for the second.

First: COc1cc(NC(=O)/C=C/c2ccccc2OC(F)(F)F)cc(OCCN2CCCCC2)c1 [TCMDC-140931]
Second: COc1ccc(NC(=O)/C=C/c2ccccc2Cl)cc1OCCN1CCC(N2CCCCC2)CC1 [TCMDC-140698]
The “% Inhibition” value of the first is lower: -34.24% for the first, -6.505% for the second.

Compared with `NC1=NC(c2ccccc2)N(c2ccccc2)C(N)=N1` (stereo not drawn) [TCMDC-123669], `CC(C)(C)C(Cn1ccnc1)NCc1cn[nH]c1-c1ccc(-c2ccccc2)cc1` (stereo not drawn) [TCMDC-124639] is higher in “% Inhibition” value: -71.64% for the first, 18.54% for the second.

First: CNC(=O)CNC(=O)COc1cccc2ccccc12 [TCMDC-131646]
Second: Cc1cccc2[nH]c(-c3cccc(-c4cccc(NC(=O)COc5ccccc5C(N)=O)c4)c3)nc12 [TCMDC-132130]
The “% Inhibition” value of the first is lower: 8.257% for the first, 45.07% for the second.

First: O=C(N/N=C/c1nc2ccccc2[nH]1)c1cccc([N+](=O)[O-])c1 [TCMDC-125792]
Second: COCC(=O)Nc1nc2ccccc2[nH]1 [TCMDC-125535]
The “% Inhibition” value of the first is higher: 11.6% for the first, -0.9845% for the second.

Compared with `CCCCCCCC1=NN2C(=N)C(=Cc3cc(Br)c(OCc4ccc(F)cc4)c(OCC)c3)C(=O)N=C2S1` [TCMDC-124035], `CCOc1cc(O)c(-c2nc(N)ncc2-c2ccc3c(c2)OCCO3)cc1CC` [TCMDC-125234] is higher in “% Inhibition” value: 8.522% for the first, 11.3% for the second.

Compared with `CC1(C)N=C(N)NC(Nc2ccc(Cl)cc2)=N1` [TCMDC-124268], `CC(C)COc1ccc(Cl)cc1Cc1ccc(-c2nc3ccc(Cl)cc3[nH]2)o1` [TCMDC-136546] is lower in “% Inhibition” value: 26.51% for the first, -3.56% for the second.

Compared with `COCCCNC(=O)[C@H]1CNCCN1C(=O)c1ccccc1` [TCMDC-141239], `O=C(/C=C/c1ccc(Cl)c(Cl)c1)NCCCCCN1CCC(NC(=O)Nc2cccc(Cl)c2F)CC1` [TCMDC-135721] is lower in “% Inhibition” value: -7.699% for the first, -53.7% for the second.

Going from `COc1ccc(NC(=O)/C=C/c2ccccc2Cl)cc1OCCN1CCC(N2CCCC2)CC1` [TCMDC-140919] to `CN1CCC(N2CCN(CCOc3cc(NC(=O)/C=C/c4ccccc4Cl)ccc3Br)CC2)CC1` [TCMDC-140962], the “% Inhibition” value rises from -16.17% to 101%.

First: COc1cc2c(cc1OCCN1CCC(N3CCCCC3)CC1)N(C(=O)/C=C/c1ccccc1Cl)CC2 [TCMDC-140770]
Second: O=C(/C=C/c1ccccc1Cl)Nc1ccc(Br)c(OCCN2CCN(CCN3CCCC3)CC2)c1 [TCMDC-140961]
The “% Inhibition” value of the first is higher: 68.26% for the first, 38.25% for the second.

Compared with `O=C(Nc1ccc(N2CCCCC2)c(Cl)c1)c1ccc(Br)o1` [TCMDC-124350], `CC(C)COc1ccc(Cl)cc1Cc1ccc(-c2nc3ccc(CCN4CCCC4)cc3[nH]2)o1` [TCMDC-136890] is higher in “% Inhibition” value: 9.025% for the first, 21.95% for the second.

Going from `CC1CCN(C(=O)CSc2nc(-c3ccc(C(C)C)cc3)no2)CC1` [TCMDC-124746] to `CC(C)COc1ccc(Cl)cc1Cc1ccc(-c2nc3ccc(N4CCN(C)CC4)cc3[nH]2)o1` [TCMDC-136709], the “% Inhibition” value rises from 17.92% to 31.86%.

First: CC(C)NCc1ccc(-c2ccc(NS(=O)(=O)c3cccc4cccnc34)cc2)cc1 [TCMDC-136476]
Second: Cc1cccc2[nH]c(-c3cccc(-c4ccc(NC(=O)COC(C)C)cc4)c3)nc12 [TCMDC-137038]
The “% Inhibition” value of the first is higher: 32.43% for the first, 26.32% for the second.

First: CCN(CC)CCNc1ccnc2[nH]c3ccc(C)cc3c12 [TCMDC-131833]
Second: CC(C)COc1ccc(Cl)cc1Cc1ccc(-c2nc3ccc(CCN(C)C)cc3[nH]2)o1 [TCMDC-136891]
The “% Inhibition” value of the first is lower: -0.1276% for the first, 30.85% for the second.

First: CCn1ncc2c(N3CCCC3=O)cc(C(=O)N[C@@H](Cc3ccccc3)[C@H](O)CNC(C)(C)c3cccc(OC)c3)cc21 [TCMDC-135063]
Second: CCCCC(CC)C(=O)C(NC(=O)[C@H](CSC(c1ccccc1)(c1ccccc1)c1ccccc1)NC(=O)OC(C)(C)C)C(=O)OC (stereo partly drawn) [TCMDC-138083]
The “% Inhibition” value of the first is higher: 45.35% for the first, 0.3187% for the second.

Compared with `O=C(Nc1ccc(-c2cccc(-c3nc4ccc(F)cc4[nH]3)c2)cc1)Nc1ccc(Cl)c(Cl)c1` [TCMDC-133282], `Cc1cccc2[nH]c(-c3ccc(-c4ccc(NC(=O)Nc5ccc(Cl)c(Cl)c5)cc4)cc3)nc12` [TCMDC-133281] is lower in “% Inhibition” value: -9.249% for the first, -29.93% for the second.

Compared with `CCC(CC)NCc1c(O)ccc2c(CNC(CC)CC)c(O)ccc12` [TCMDC-137581], `Cc1nc2ccc(S(=O)(=O)Nc3ccc(C(=O)N[C@@H](CCC(=O)O)C(=O)O)cc3)cc2c(=O)[nH]1` [TCMDC-137978] is higher in “% Inhibition” value: -56.22% for the first, -10.92% for the second.

Going from `CC(C)COc1ccc(Cl)cc1Cc1ccc(-c2nc3ccc(Br)cc3[nH]2)o1` [TCMDC-136705] to `CC(C)COc1ccc(Cl)cc1Cc1ccc(-c2nc3ccc(F)cc3[nH]2)o1` [TCMDC-136545], the “% Inhibition” value falls from 53.1% to 33.1%.

Compared with `CC(C)COc1ccc(Cl)cc1Cc1nc(-c2nc3ccc(CN(C)C)cc3[nH]2)co1` [TCMDC-136809], `CC(C)COc1ccc(Cl)cc1Cc1ccc(-c2nc3ccc(C(F)(F)F)cc3[nH]2)o1` [TCMDC-136563] is higher in “% Inhibition” value: -8.138% for the first, 61.92% for the second.

Going from `CC(C)COc1ccc(Cl)cc1Cc1ccc(-c2nc3cc(F)c(F)cc3[nH]2)o1` [TCMDC-136561] to `CCCN(Cc1nnc(-c2cccs2)o1)C(=O)CSc1nnnn1-c1cc(C)cc(C)c1` [TCMDC-125265], the “% Inhibition” value falls from 53.5% to 15.05%.
